{
  "source": "PubChem BioAssay (EPA / NIEHS)",
  "note": "Inconclusive results are not listed. Activity calls are given as the source filed them. The calls were made as follows: active = hit-call score of the fitted dose curve at least 0.9, where 1 is the maximum; inconclusive = response in the unintended direction; inactive = score below 0.9.",
  "data": [
    {"molecular_target": "Androgen receptor (Homo sapiens) (UniProt P10275)", "sequence (P10275 whole entry, looked up)": "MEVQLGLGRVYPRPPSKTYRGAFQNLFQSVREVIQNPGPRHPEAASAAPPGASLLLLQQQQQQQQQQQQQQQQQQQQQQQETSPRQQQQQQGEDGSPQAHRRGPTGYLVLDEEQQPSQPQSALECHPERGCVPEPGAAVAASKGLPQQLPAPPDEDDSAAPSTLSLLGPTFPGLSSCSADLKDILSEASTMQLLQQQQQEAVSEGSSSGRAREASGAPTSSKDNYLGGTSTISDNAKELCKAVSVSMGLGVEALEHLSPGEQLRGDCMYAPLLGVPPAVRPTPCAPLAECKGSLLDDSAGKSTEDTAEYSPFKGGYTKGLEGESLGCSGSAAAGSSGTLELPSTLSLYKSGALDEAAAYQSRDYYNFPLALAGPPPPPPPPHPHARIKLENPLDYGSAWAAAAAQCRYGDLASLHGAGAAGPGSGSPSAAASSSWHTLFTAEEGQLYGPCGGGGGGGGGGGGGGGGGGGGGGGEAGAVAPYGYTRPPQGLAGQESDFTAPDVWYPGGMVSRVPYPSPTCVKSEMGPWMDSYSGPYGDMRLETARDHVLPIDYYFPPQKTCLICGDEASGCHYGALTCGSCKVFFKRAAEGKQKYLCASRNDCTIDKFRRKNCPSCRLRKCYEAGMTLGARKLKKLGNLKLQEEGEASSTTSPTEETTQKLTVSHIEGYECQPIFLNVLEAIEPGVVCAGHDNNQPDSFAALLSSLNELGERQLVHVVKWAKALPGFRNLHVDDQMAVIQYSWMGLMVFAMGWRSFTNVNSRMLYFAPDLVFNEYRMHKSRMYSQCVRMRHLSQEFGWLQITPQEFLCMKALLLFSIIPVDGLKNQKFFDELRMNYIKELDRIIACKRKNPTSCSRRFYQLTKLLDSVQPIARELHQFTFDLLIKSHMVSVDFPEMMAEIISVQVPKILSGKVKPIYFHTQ", "experiment": "ATG_AR_TRANS: Attagene TRANS-FACTORIAL HepG2 Assay for human Androgen Receptor (AR) (AID 2282973)", "settings": "HepG2 Attagene TRANS-FACTORIAL AR reporter transcription", "protocol": "ATG_TRANS is a cell-based, multiplexed-readout assay that uses HepG2, a human liver cell line, with measurements taken at 24 hours after chemical dosing in a 24-well plate.ATG_AR_TRANS is one of 30 assay component(s) measured or calculated from the ATG_TRANS assay. It is designed to make measurements of mRNA induction, a form of inducible reporter, as detected with fluorescence intensity signals by Reverse transcription polymerase chain reaction (RT-PCR) and Capillary electrophoresis technology.Data from the assay component ATG_AR_TRANS was analyzed into 1 assay endpoint. This assay endpoint, ATG_AR_TRANS, was analyzed in the positive analysis fitting direction relative to DMSO as the negative control and baseline of activity. Using a type of inducible reporter, measures of mRNA for gain-of-signal activity can be used to understand the reporter gene at the transcription factor-level as they relate to the gene AR. Furthermore, this assay endpoint can be referred to as a primary readout, because this assay has produced multiple assay endpoints where this one serves a reporter gene function. To generalize the intended target to other relatable targets, this assay endpoint is annotated to the nuclear receptor intended target family, where the subfamily is steroidal.\nHuman liver HepG2 cells are transiently transfected with multiple reporter transcription units (MRTUs) in 6-well plates using FuGene 6 reagent (Roche; 3 ml FuGene/1 mg DNA). The MRTU constructs are regulated by a cis-regulating element (promoter). […] A major difference between the CIS and TRANS system is that in CIS activities of endogenous TFs are measured, whereas the TRANS assay evaluates changes in activities of exogenous, chimeric NR-Gal4 proteins. […] At the end of 24 hour incubation, total RNA was isolated using TriZol reagent (Invitrogen). The isolated RNA is then reverse-transcribed using oligo(dT) primer and Mo-MLV reverse transcriptase (Invitrogen) with DNAse I (Ambion) treatment for 30 min. The one-tenth of the produced cDNA was amplified by PCR using Taq DNA polymerase (Invitrogen) and two reporter sequence-specific primers. The PCR products were fluorescently labeled by primer extension with 6-arboxyfluorescein (6-FAM) 5'-labeled reporter sequence-specific primer (2 min at 95 C, 20 s at 68 C and 10 min at 72 C) and these products were digested with 5U of HpaI (New England Biolabs) for 2h at 37 C. The fragments were purified using Qiaquick PCR columns (Qiagen), analyzed on an ABI 3130xL genetic analyzer (Applied Biosystems) with peak positions identified by using a set of X-rhodamine (ROX)-labeled MapMarker1000 molecular weight standards (BioVentures). The raw capillary electrophoresis data was processed using Attagraph software (Attagene).", "values": [
      {"smiles": "CC(C)(OOC(C)(C)c1ccccc1)c1ccccc1", "outcome": "inactive"},
      {"smiles": "CC(C)N(Cc1ccccc1)C(=O)C(C)(C)C", "outcome": "inactive"},
      {"smiles": "CCNS(=O)(=O)C(F)(F)C(F)(F)C(F)(F)C(F)(F)C(F)(F)C(F)(F)C(F)(F)C(F)(F)F", "outcome": "inactive"},
      {"smiles": "Nc1ccc(Cl)cc1N", "outcome": "inactive"},
      {"smiles": "O=C(Nc1ccccc1)c1ccccc1I", "outcome": "inactive"},
      {"smiles": "Cc1cc(N=Nc2ccccc2C)ccc1N", "outcome": "inactive"},
      {"smiles": "O=C1CCCO1", "outcome": "inactive"},
      {"smiles": "O=[N+]([O-])C(Br)(CO)CO", "outcome": "inactive"},
      {"smiles": "CCCCC(CC)COC(=O)c1ccc(C(=O)OCC(CC)CCCC)c(C(=O)OCC(CC)CCCC)c1", "note": "(configuration not stated)", "outcome": "inactive"},
      {"smiles": "CNC(=O)Oc1cccc2c1OC(C)(C)C2", "outcome": "inactive"},
      {"smiles": "CO[C@@H]1[C@H](OC(=O)NC(=O)CCl)CC[C@]2(CO2)[C@H]1[C@@]1(C)O[C@@H]1CC=C(C)C", "outcome": "inactive"},
      {"smiles": "CC(C)(O)c1cnn2c(-c3ccc(F)c(-c4c(F)cccc4C#N)c3)cnc2n1", "outcome": "inactive"}
    ]}
  ]
}
